Test results published in the antibiotic and cytotoxicity screens of Wong et al. (2023).
Screen size: about 39,000 compounds; about 3,300 (8.5%) were called active. Many of the other results were omitted from the sample, so actives are more common in it than they were.

system: HepG2; test: cytotoxicity call (relative viability < 0.9); conditions: 10 µM

Row | Compound | cytotoxicity call
1 | CCNC1(c2cccs2)CCCCC1=O.Cl (configuration not stated) | inactive
2 | N#[N+]CC(=O)CC[C@H](N)C(=O)O | inactive
3 | [N-]=[N+]=NCc1ccccc1C[C@]1(C(=O)N2CCOCC2)N=C(c2ccc(OCCCO)cc2)O[C@H]1c1ccccc1N=[N+]=[N-] | active
4 | CC[C@@H](C)C(=O)O[C@H]1[C@H](O)[C@H]2[C@@H](CN3C[C@@H](C)CC[C@@H]3[C@@]2(C)O)[C@H]2C[C@]34O[C@]5(O)[C@@H](OC(=O)[C@@](C)(O)[C@@H](C)O)CC[C@@]3(C)[C@@H]5[C@@H](OC(C)=O)[C@@H](OC(C)=O)[C@@H]4[C@@]21O | active
5 | OCC[N+]12CN3CN(CN(C3)C1)C2 | inactive
6 | CN1CCN(c2ccccc2CN)CC1 | inactive
7 | O=C1CC2OCC=C3CN4CCC56c7ccccc7N1C5C2C3CC46.O=S(=O)(O)O (configuration not stated) | active
8 | CC1OC(OC2CCC3(C=O)C4CCC5(C)C(C6=CC(=O)OC6)CCC5(O)C4CCC3(O)C2)C(O)C(O)C1O (configuration not stated) | active
9 | CC12CCC3C(CCC4CC(O)CCC43C)C1CCC2O (configuration not stated) | inactive
10 | CCCC(=O)O[C@H]1CN2CC[C@H](O)[C@@H]2[C@@H](O)[C@@H]1O | inactive
11 | CCN1C[C@H]2C[C@H](C(=O)NCC3CC3)[C@@H](C1)O2 | inactive
12 | O=C(O)[C@H]1N[C@H]2CC[C@@H]1C2 | inactive
13 | O=C1C[C@@H](c2ccc(O)cc2)CN1 | inactive
14 | Oc1cc2c(cc1O)CNCC2 | inactive
15 | COc1cc2c(cc1C=O)OCO2 | inactive
16 | NC(=O)c1cc([N+](=O)[O-])cc([N+](=O)[O-])c1 [listing 1 of 2 here] | inactive
17 | Clc1cc2c(cc1Cl)Oc1cc(Cl)c(Cl)cc1O2 | inactive
18 | CN(C)[C@@H](CN)c1cccc(C(F)(F)F)c1 | inactive
19 | O=[N+]([O-])C(Br)(CO)CO [listing 2 of 2 here] | active
20 | O.O=c1ccc2cc(OC3OC(CO)C(O)C(O)C3O)c(O)cc2o1 (configuration not stated) | inactive
21 | O=c1[nH]c2cc(N3CCNCC3)ccc2o1 | active
22 | CO[C@H]1[C@@H](O)C[C@@H](O[C@H]2[C@@H](O)C[C@@H](O[C@H]3[C@@H](O)C[C@@H](O[C@H]4CC[C@@]5(C)[C@@H](CC[C@H]6[C@@H]5C[C@@H](O)[C@@]5(C)[C@H](C7=CC(=O)OC7)CC[C@@]65O)C4)O[C@@H]3C)O[C@@H]2C)O[C@@H]1C | active
23 | O=[N+]([O-])C(Br)(CO)CO [listing 1 of 2 here] | active
24 | CC1(C)CCNC1=O | inactive
25 | CC(C)(C)[C@]1(O)C[C@@H]2OC(=O)C[C@@]23C(=O)O[C@@H]2OC(=O)[C@H](O)[C@]213 | inactive

Row | Compound | cytotoxicity call
26 | Cc1cc[n+](C)cc1 | inactive
27 | CC(C)C12CN3CCN(CC(C3)C1=O)C2 | inactive
28 | N#Cc1cnccn1 | inactive
29 | CC=C1CC(C)C(O)(CO)C(=O)OCC2=CCN3CCC(OC1=O)C23 (configuration not stated) | inactive
30 | O=C(c1ccno1)N1C[C@@H]2CCN[C@@H]2C1 | inactive
31 | C[C@@H]1CN([C@@H](C)CO)C(=O)CCCn2cc(nn2)CO[C@H]1CN(C)C(=O)Oc1cccc2ccccc12 | inactive
32 | CCC(=O)CCCCC[C@@H]1NC(=O)[C@H]2CCCCN2C(=O)[C@H]([C@H](C)CC)NC(=O)[C@H](Cc2cn(OC)c3ccccc23)NC1=O | active
33 | CN1CCc2cc3c(cc2C1C1OC(=O)c2c1ccc1c2OCO1)OCO3 (configuration not stated) | inactive
34 | COc1ccc([C@@H](CN)C(C)C)cc1OC | inactive
35 | C[C@H](O)[C@@]12[C@H]3CC=C[C@@H]1N2CC3 (some centres not stated) | inactive
36 | CC[C@@H](CN)c1ccccc1 | inactive
37 | C[C@@]1(O)[C@H](O)[C@@H](CO)O[C@H]1n1ccc2c(N)ncnc21 | inactive
38 | O=C1NC2(CCNCC2)C[C@@H]1c1ccncc1 | inactive
39 | NCCc1nc2ccccc2[nH]1 | inactive
40 | C=C[C@H]1[C@H](O[C@@H]2O[C@H](CO)[C@@H](O)[C@H](O)[C@H]2O)OC=C2C(=O)OCC[C@H]21 | inactive
41 | NC(=N[N+](=O)[O-])NCCC[C@H](N)C(=O)O | inactive
42 | Cc1cc(O[C@@H]2O[C@H](CO)[C@@H](O)[C@H](O)[C@H]2O)c2c3c(c(=O)oc2c1)CCC3 | inactive
43 | CN(C)C(=O)[C@H]1CCC2(CCNCC2)CO1 | inactive
44 | OCCN(CCO)CCO | inactive
45 | CC(=O)OC(C)(C)/C=C/C(=O)C(C)(O)[C@H]1[C@H](O)C[C@@]2(C)[C@H]3CC=C4[C@@H](C[C@H](O)C(=O)C4(C)C)[C@]3(C)C(=O)C[C@]12C (some centres not stated) | active
46 | COc1cc2c3cc1Oc1c(OC)c(OC)cc4c1C(Cc1cccc(c1)Oc1ccc(c(O)c1)CC3N(C)CC2)N(C)CC4.Cl.Cl (configuration not stated) | active
47 | CC(C)[N+](C)(CCC(C(N)=O)(c1ccccc1)c1ccccc1)C(C)C.[I-] | inactive
48 | CCN1C[C@]2(COC)CC[C@H](O)[C@@]34[C@@H]2[C@@H](OC)[C@@H]([C@@H]13)[C@@]1(OC(C)=O)C[C@H](OC)[C@H]2C[C@H]4[C@@H]1[C@@H]2OC(C)=O | inactive
49 | Cc1noc(C)c1C(=O)N1C[C@@H]2CCN[C@@H]2C1 | inactive
50 | CN(CC[C@@H](N)CC(=O)N[C@H]1C=C[C@H](n2ccc(N)nc2=O)O[C@@H]1C(=O)O)C(=N)N | inactive

Row | Compound | cytotoxicity call
51 | NC1=NC(=O)N2C[C@@H]12 | inactive
52 | COC1C(O)C(C)OC(OC2CCC3(C=O)C(CCC4C3CCC3(C)C(C5=CC(=O)OC5)CCC43O)C2)C1O (configuration not stated) | active
53 | O=c1[nH]oc2c1CCNC2 | inactive
54 | Br.COC(=O)C1=CCCN(C)C1 | active
55 | Oc1ccccc1-c1ccccc1O | inactive
56 | C[N+](C)(C)CC(=O)[O-].Cl | inactive
57 | COc1cc2c(c(OC)c1OC)-c1ccc(O)c(=O)cc1[C@H](N)CC2 | inactive
58 | COC(=O)C1(O)C[C@H]2CC[C@@H](C1)N2C (some centres not stated) | inactive
59 | CC[C@@H](N)[C@@H](O)c1ccc(O)c(O)c1 | inactive
60 | CC(N)C(O)c1ccccc1.Cl (configuration not stated) | inactive
61 | C=CC=CCC1=C(C)C(OC(=O)C2C(C=C(C)C)C2(C)C)CC1=O (configuration not stated) | inactive
62 | CC1=CC(=O)c2c(O)cccc2C1=O | active
63 | c1nc(N2CCN3CCC[C@H]3C2)c2[nH]cnc2n1 | inactive
64 | Cc1cc(O)ccc1Cl | active
65 | COC(=O)[C@@]1(Cc2ccccc2N=[N+]=[N-])N=C(c2ccc(OCCCO)cc2)O[C@H]1c1ccccc1N=[N+]=[N-] | inactive
66 | CNC(C)C(O)c1ccccc1.Cl (configuration not stated) | inactive
67 | O=S(=O)(N[C@H]1CCO[C@]2(CCNC2)C1)C1CC1 | inactive
68 | COc1ccc(C[C@@H](N)c2ccc(C)cn2)cc1OC | inactive
69 | N[C@H]1CNC(=O)C1 | inactive
70 | C1CCNCC1 | inactive
71 | CC[C@@H](C(=O)[C@@H](C)[C@@H](O)[C@H](C)[C@@H]1O[C@@H]([C@@H](CC)C(=O)O)CC[C@@H]1C)[C@H]1O[C@]2(C=C[C@@H](O)[C@]3(CC[C@@](C)([C@H]4CC[C@](O)(CC)[C@H](C)O4)O3)O2)[C@H](C)C[C@@H]1C | inactive
72 | Cl.Clc1ccc(C(OCCN2CCCCC2)c2ccccc2)cc1 (configuration not stated) | active
73 | NC(=O)N1C[C@@H]2C[C@H]1CN2 | inactive
74 | CCC1(O)C(=O)OCc2c1cc1n(c2=O)Cc2cc3ccccc3nc2-1 (configuration not stated) | active
75 | C[C@@H](N)Cc1c[nH]c2ccc(OCc3cccs3)cc12 | inactive

Row | Compound | cytotoxicity call
76 | O[C@H]1CNC[C@@H]1N1CCCC1 | inactive
77 | CN(C)C(=O)[C@@]1(Cc2ccccc2N=[N+]=[N-])N=C(c2ccc(OCCCO)cc2)O[C@H]1c1ccccc1N=[N+]=[N-] | inactive
78 | CN1C2CCC1CC(OC(=O)C(CO)c1ccccc1)C2.O=S(=O)(O)O (configuration not stated) | inactive
79 | CC(=O)O[C@H]1C[C@@H]2CC[C@@H]3[C@H](CC[C@@]4(C)[C@H]3C[C@H]([N+]3(C)CCCCC3)[C@@H]4OC(C)=O)[C@@]2(C)C[C@@H]1[N+]1(C)CCCCC1 | inactive
80 | C[C@@H]1CN([C@@H](C)CO)C(=O)CCCn2nncc2CO[C@H]1CN(C)C(=O)Oc1ccc2ccccc2c1 | inactive
81 | NCCO.NCCO.O[AsH]O[AsH]O (configuration not stated) | active
82 | COc1ccc2cc(CCN)c(=O)[nH]c2c1 | inactive
83 | CO[C@H]1[C@@H](O)[C@@H](O[C@H]2CC[C@]3(C=O)[C@@H]4[C@@H](CC[C@]3(O)C2)[C@@]2(O)CC[C@H](C3=CC(=O)OC3)[C@@]2(C)C[C@H]4OC(C)=O)O[C@@H](C)[C@@H]1OC(C)=O | inactive
84 | O=C(O)CCl | inactive
85 | CC(C)[C@H]1CN2CCC[C@H]2[C@@]2(O)O[C@](CC(=O)[C@@H]3C=C4c5cccc6[nH]cc(c56)C[C@H]4N(C)C3)(C(C)C)C(=O)N12 | inactive
86 | C[C@H](CO)N1C[C@H](C)[C@H](CN(C)C(=O)Oc2ccccc2)OCc2ccccc2-c2c(n(C)c3ccccc23)C1=O | inactive
87 | CC[C@@H](C)NC=C1C(=O)NC(=O)NC1=O | inactive
88 | COc1cccc(C2(O)CCCCC2CN(C)C)c1.Cl (configuration not stated) | inactive
89 | C[C@]12C(=O)OC(=O)[C@]1(C)[C@H]1CC[C@H]2O1 | active
90 | Cc1c(N)nc([C@H](CC(N)=O)NC[C@@H](N)C(N)=O)nc1C(=O)N[C@H](C(=O)N[C@@H](C)[C@H](O)[C@@H](C)C(=O)N[C@@H](C(=O)NCCc1nc(-c2nc(C(=O)NCCC[S+](C)C)cs2)cs1)[C@@H](C)O)[C@@H](O[C@H]1O[C@H](CO)[C@H](O)[C@@H](O)[C@H]1O[C@H]1O[C@H](CO)[C@@H](O)[C@H](OC(N)=O)[C@@H]1O)c1c[nH]cn1 | inactive
91 | C[C@H]1C[C@@H](O)[C@]2(O)[C@@]13CC(=O)OC[C@@]2(C)[C@](C)(O)C(=O)C3 | inactive
92 | CC(C)(O)/C=C/C(=O)[C@](C)(O)[C@H]1[C@H](O)C[C@@]2(C)[C@H]3CC=C4[C@@H](CC(=O)C(=O)C4(C)C)[C@]3(C)C(=O)C[C@]12C | active
93 | Cn1cc(NC(=O)c2cc(NC(=O)CNC(=N)N)cn2C)cc1C(=O)NCCC(=N)N | inactive
94 | NC(=O)c1cc([N+](=O)[O-])cc([N+](=O)[O-])c1 [listing 2 of 2 here] | inactive
95 | CN1CCc2cc3c(cc2[C@@H]1O)OCO3 | inactive
96 | CN(C)C(=S)SSC(=S)N(C)C | active
97 | C[C@H]1CN([C@@H](C)CO)C(=O)CCCn2cc(nn2)CO[C@H]1CN(C)C(=O)Oc1cccc2ccccc12 | inactive
